In the library only some 12% were active in any assay of this set; here they are far more common.
JMJD2A Tudor – blocks the human JMJD2A Tudor domain; O75164; AlphaScreen JMJD2A-Tudor / H3K4me3 peptide binding; Potency, µM (doses to about 114 µM), inactives show at the top dose activity change, negative = inhibition, actives largely listed as inhibitors; 390,000 compounds, 4.4% hits; AID 504339; note: % is set by controls: 0 for no effect and ±100 for the full control effect; nearly all actives have a fitted effect of over 50% in size
G9a block – G9a (human) methyltransferase inhibition | 350,000 compounds, 8.8% hits | Q96KQ7 | Potency, µM (top dose mostly 102 µM), without a hit: top-dose activity, negative = inhibition, most hits filed as inhibitors | G9a H3K9 monomethylation, AlphaScreen, 2 h; note: % is set by controls: 0 for no effect and ±100 for the full control effect; nearly all actives have a fitted effect of over 75% in size
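Methyltransferase reactions run at room temperature for 2 h (20 nM enzyme, 500 nM biotin-H3K9 peptide, 20 uM SAM) after a 15 min compound preincubation; product detected by AlphaScreen beads and anti-H3K9me1 antibody.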
BAZ2B inh – BAZ2B (human) inhibition; Q9UIF8; AlphaScreen BAZ2B-H3K14Ac peptide displacement; Potency, µM (doses to about 114 µM), without a hit: at the top dose activity change, negative = inhibition, hits mostly inhibitors; 360,000 compounds, 4.4% hits; note: % is set by controls: 0 for no effect and ±100 for the full control effect; nearly all actives have a fitted effect of over 60% in size
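Protein-peptide AlphaScreen: BAZ2B 50 nM, b-H3K14Ac 50 nM, 1x PBS pH 7.4 + 0.01% Tween-20. Preincubation 30 min RT; cpd 30 min RT (top 110 uM); beads 20 min RT, light-protected.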
L3MBTL1 inh – inhibitors of human L3MBTL1; Potency, µM (doses to about 57.1 µM), without a hit: at the highest dose activity, negative = inhibition, actives largely listed as inhibitors; AID 485360; 230,000 compounds, 0.66% hits; AlphaScreen L3MBTL1–H3K9me1 peptide binding; Q9Y468; note: % is set by controls: 0 for no effect and ±100 for the full control effect; nearly all actives have a fitted effect of over 60% in size
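Displacement of a biotinylated histone H3(1-15) peptide monomethylated at Lys9 (75 nM) from L3MBTL1 (50 nM) was measured by AlphaScreen after a 30 min room-temperature compound incubation; cefsulodin titration served as intraplate control.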
HP1b chromo inh – inhibitors of HP1-beta chromodomain binding to methylated histone tails; P83916; AlphaScreen HP1-beta / biotin-H3K9me3 peptide binding; Potency, µM (top dose mostly 114 µM), inactives show top-dose activity change, negative = inhibition, actives largely listed as inhibitors; 390,000 compounds, 0.56% hits; note: nearly all actives have a fitted effect of over 70% in size
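Compound inhibition of the preformed complex between 50 nM HP1-beta and 50 nM biotinylated H3K9me3 peptide was read by AlphaScreen. Buffer was PBS pH 7.4 with 0.01% Tween-20. Incubations ran 30 min at room temperature, with 10 ug/mL donor/acceptor beads.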
Sfp PPTase inh – Sfp phosphopantetheinyl transferase inhibition; Q9F4F7; AID 1490; Biochemical Sfp PPTase activity, qHTS; 310,000 compounds, 3.5% hits; Potency, µM, for the others: largest response in the series, negative = inhibition, most hits filed as inhibitors;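 note: the enzyme is Sfp with the accession as filed and its product quenches rhodamine fluorescence; 0% = enzyme reaction without inhibitor and -100% = no enzyme wells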
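Fluorescence-quenching assay with 15 nM Sfp, 5 uM rhodamine-CoA and 12.5 uM BHQ-2-labelled ybbR peptide in pH 7.6 Hepes/MgCl2 buffer. Enzyme was pre-incubated with compound for 15 min at room temperature. Rate was taken from the 30-min fluorescence change (525/598 nm).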
An asterisk follows results filed as active; ? = inconclusive; . = not tested or not shown; [ ] = another dose, or the depositor's remark. Calls come from the whole dose curve; as a rule, active = well fitted curve in the direction sought with a large enough effect; inconclusive = small, poorly fitted or top-dose-only effect, or another doubt; inactive = no such curve, though single readings can be large; an effect the other way counts as inactive or inconclusive. Potency is the fitted concentration of half-maximal effect.

SMILES	JMJD2A Tudor	G9a block	BAZ2B inh	L3MBTL1 inh	HP1b chromo inh	Sfp PPTase inh
O/C(=C\c1nc2ccccc2[nH]1)c1cccs1	-28.8%	25.1µM*	-29.6%	.	-3.2%[57 µM]	-12.3%
Cc1nn2c(N)csc2nc1=O	.	79.4µM*	?	-6.7%	.	50.1µM*
O=c1c2nccnc2[nH]c(=S)n1Cc1ccccc1	-0.7%	39.8µM*	.	.	66.6%	-20.8%
COc1ccc(OC)c(/C=N/n2c(COc3ccccc3)n[nH]c2=S)c1	-13.2%	?	3.4%	.	43.9%	-0.1%
O=C(Cn1nc(-c2ccco2)ccc1=O)Nc1cc(C(F)(F)F)ccc1Cl	-15.3%	-6.2%	-20.2%	.	45.8%	-8.4%
CN1CCN(CCCNC(=O)Cn2c(-c3cccs3)cc3ccccc32)CC1	-25.4%	-12.3%[59 µM]	-12.2%	.	14.2%	.
c1ccc(N2CCN(c3nc(-c4ccccn4)nc4ccccc34)CC2)cc1	?	?	1.78µM*	?	?	-17.8%
Cc1ccc(/C=[N+](\[O-])c2ccc(N(C)C)cc2)c2nsnc12	25.1µM*	8.91µM*	31.6µM*	?	28.2µM*	-65.2%
Cc1cccc(N2CCN(c3ncnc4c3nc3n4CCCCC3)CC2)c1C	-10.9%	-27.4%[59 µM]	-14.5%	.	14.7%	.
Cc1cc(Nc2ccc(N(C)C)cc2)n2ncnc2n1	-14.6%	44.7µM*	-7.9%	0.0%	10.9%	31.6%
C/C(=N\N=C1\NC(=O)C(CC(=O)O)S1)c1ccccn1 (centres undefined)	?	.	50.1µM*	-12.8%	50.7%	-9.7%
CCc1ccc(Nc2cc(C)nc3ncnn23)cc1	-10.3%	.	1.3%	3.5%	24.6%	-2.9%
NCCCC[C@H](NC(=O)[C@H](CS)NC(=O)[C@@H](N)Cc1cnc[nH]1)C(=O)N[C@@H](Cc1ccccc1)C(=O)N[C@@H](Cc1c[nH]c2ccccc12)C(=O)N[C@@H](Cc1c[nH]c2ccccc12)C(=O)O	.	.	.	.	.	13.6%
CCSc1nc2c(c(=O)[nH]c(=O)n2C)n1CC(O)COc1ccccc1C (centres undefined)	-3.0%	15.8µM*	-14.6%	5.8%	-26.8%	?
Brc1ccc(OCc2nc(-c3ccccn3)n[nH]2)cc1	39.8µM*	44.2%	28.2µM*	.	30.4%	7.9%
CCc1ccc(NC(=O)CSC2=Nc3ccccc3C3=NC(CCC(=O)NCCc4ccccc4)C(=O)N23)cc1 (centres undefined)	-30.3%	-4.1%[59 µM]	-21.9%	.	18.6%	.
O=C(c1cccc(Cl)c1)C1CCCN(Cc2ccc(N3CCNC3=O)cc2)C1 (centres undefined)	?	50.1µM*	?	-13.9%	8.0%	24.2%
COC(=O)Cc1c(C)c2ccc3c(c2oc1=O)CN(Cc1ccccc1OC)CO3	?	-29.6%[59 µM]	3.3%	.	58.2%	.
Cc1ccc(Cn2c(=O)n(Cc3ccccc3Cl)c(=O)c3ccccc32)cc1	-15.4%	4.2%[59 µM]	-1.6%	.	7.3%	.
O=C(Nc1nc(-c2cc(F)ccc2F)cs1)c1ccccn1	19.6%	30.5%	0.3%	2.0%	58.2%	-1.7%
CC1CCCN(c2ccc(C(=O)NCc3ccc4c(c3)OCO4)cc2[N+](=O)[O-])C1 (centres undefined)	?	14.1µM*	?	-32.7%	?	3.4%
CCOC(=O)c1c(C)[nH]c(CCC(=O)NCc2cccc(C)c2)c1C	-10.1%	-0.1%[59 µM]	-13.6%	.	25.7%[57 µM]	.
Cc1cccc2sc(N(CCN(C)C)C(=O)c3ccc4ccccc4c3)nc12	?	39.8µM*	?	.	-10.4%[57 µM]	-2.4%
CCOc1ccc(OCCOCCN2CCc3ccccc3C2)cc1	2.82µM*	.	56.2µM*	-6.8%	?	3.2%
CCOc1ccccc1C(=O)Nc1cc(-c2ccc(C)cc2)no1	-11.1%	-7.5%[59 µM]	-9.4%	.	40.5%	.
Cc1ccc(-c2ccccc2NC(=O)CS(=O)CC(=O)Nc2ccc(C)c(Cl)c2)o1 (centres undefined)	-35.6%	35.5µM*	-12.9%	.	1.2%	6.0%
CCOc1ccc(CCNc2ncnc3onc(-c4ccc(F)cc4)c23)cc1OCC	-3.2%	0.7%[59 µM]	1.1%	.	-6.2%	.

Screens: PubChem BioAssay, National Center for Advancing Translational Sciences (NCATS)
